Screening data: PubChem BioAssay, several laboratories
Myeloid diff 2 – induction of myeloid progenitor differentiation, primary screen, cell-based, flow cytometry, MLPCN library; ER-HoxA9 myeloid progenitors, lysozyme-GFP differentiation; calls only at 10 µM; actives 1% (n = 360,000); AID 624256, 2012;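 active = normalized GFP-positive differentiation at or above the plate's own cutoff, the solvent-only control mean plus 3 SD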;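 note: cells exposed to compound for four days before flow analysis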
ABCB6 inh MLPCN – ABCB6 transporter inhibitors, primary screen, K562-ABCB6 cells, flow cytometry, MLPCN library | ATP-binding cassette sub-family B member 6 (Homo sapiens), Q9NP58 | K562-ABCB6 porphyrin accumulation, 1 h; hits give low values | fluorescence ratio to DMSO, % at 10 µM | actives 0.19% (n = 360,000) | AID 602162, 2011;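 active = fluorescence ratio to DMSO below 75%, the collection mean minus 3 SD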;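 note: signal is porphyrin accumulated inside mitochondria; lower ratio means ABCB6 inhibition with less porphyrin fluorescence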
Target sequence (Q9NP58 whole entry, looked up): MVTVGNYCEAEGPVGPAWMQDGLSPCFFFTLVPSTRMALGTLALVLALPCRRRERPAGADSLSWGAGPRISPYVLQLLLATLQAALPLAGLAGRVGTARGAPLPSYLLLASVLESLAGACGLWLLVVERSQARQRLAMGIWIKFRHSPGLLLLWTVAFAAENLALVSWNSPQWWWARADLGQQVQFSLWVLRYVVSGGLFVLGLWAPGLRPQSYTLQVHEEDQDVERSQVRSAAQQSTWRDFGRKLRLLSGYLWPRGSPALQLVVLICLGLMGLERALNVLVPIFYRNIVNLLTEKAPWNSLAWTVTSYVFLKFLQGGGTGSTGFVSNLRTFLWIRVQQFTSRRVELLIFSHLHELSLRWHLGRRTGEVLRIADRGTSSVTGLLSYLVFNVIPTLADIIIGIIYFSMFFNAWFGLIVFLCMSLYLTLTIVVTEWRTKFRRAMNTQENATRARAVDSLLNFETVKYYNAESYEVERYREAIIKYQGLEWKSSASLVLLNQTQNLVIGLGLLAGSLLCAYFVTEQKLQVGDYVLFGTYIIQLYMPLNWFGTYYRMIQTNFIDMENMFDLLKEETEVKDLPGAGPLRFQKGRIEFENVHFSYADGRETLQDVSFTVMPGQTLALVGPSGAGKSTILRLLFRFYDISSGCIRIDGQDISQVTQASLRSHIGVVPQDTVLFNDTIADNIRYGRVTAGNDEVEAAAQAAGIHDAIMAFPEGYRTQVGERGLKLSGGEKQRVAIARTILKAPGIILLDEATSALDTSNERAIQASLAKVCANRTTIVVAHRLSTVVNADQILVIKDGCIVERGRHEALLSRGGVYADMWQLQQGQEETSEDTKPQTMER
TLR9-MyD88 block – inhibitors of TLR9-MyD88 association in cells, primary screen, cell-based, CHO, BLA complementation, fluorescence | Toll-like receptor 9 (Homo sapiens) + Myeloid differentiation primary response protein … | CCF4 FRET ratio | inhibition, % at 4.98 µM | actives 0.21% (n = 340,000) | AID 504734, 2011;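 active = inhibition above the mean over all tested compounds plus 3 SD, cut at about 21% in these data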
TLR4 MyD88 comp – inhibitors of TLR4-MyD88 association in cells, primary screen, cell-based, HeLa CL3-4, BLA complementation, FRET ratio; inhibition, % at 8.4 µM; AID 861, 2007; actives 0.18% (n = 200,000); HeLa CL3-4 TLR4/MyD88 BLA complementation; Toll-like receptor 4 (Homo sapiens) + Myeloid differentiation primary response protein …; in the data active = inhibition above about 25%
NOD2 RIPK2 PPI – NOD2-RIPK2 binding disruptors in cells, primary screen, fluorescence, CHO cells, BLA complementation. CCF4 ratio. Receptor-interacting serine/threonine-protein kinase 2 (Homo sapiens), O43353. actives 0.38% (n = 360,000). inhibition, % at 4.98 µM. AID 624267, 2012; in the data active = inhibition above about 21%
TLR9-MyD88 cf – TLR9-MyD88 association inhibitors, retest, confirmation, cell-based, CHO, BLA complementation, fluorescence, triplicate | CCF4 FRET ratio | inhibition, % at 4.98 µM | shares compounds with TLR9-MyD88 block | actives 51% (n = 680);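 active = mean inhibition across three repeats above about 21% taken from the earlier screen, limit read from the data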;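 note: blue over green emission ratio reports constitutive TLR9 MyD88 association via BLA complementation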
BLA counter-1 – beta-lactamase reporter inhibitors in CHO cells, artefact control for TLR9-MyD88 binding inhibitor project, cell-based, fluorescence; inhibition, % at 4.98 µM; shares compounds with TLR9-MyD88 block; CHO-BLA cells, CCF4 FRET ratio, BLA reporter; actives 7% (n = 680); AID 540251, 2011;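 active = mean inhibition above a 50% cutoff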;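 note: counterscreen of TLR9-MyD88 hits on CMV-driven BLA in CHO-K1 cells; higher means less blue over green ratio so more BLA blockade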
TLR9 CHO cytotox – CHO cell viability loss – luminescence, single concentration, cytotoxicity control for TLR9-MyD88 binding inhibitor project. shares compounds with TLR9-MyD88 block. TLR9-MyD88 CHO cells cytotoxicity. inhibition, % at 4.98 µM. actives 39% (n = 680). AID 588336, 2011; in the data active = inhibition above about 11%
ABCB6 blocker 1 – ABCB6 transporter inhibitors, confirmation, K562-ABCB6 cells, flow cytometry, cherry pick 1; shares compounds with ABCB6 inh MLPCN; K562-ABCB6 porphyrin accumulation, 1 h; hits give low values; ratio response (% of DMSO), % at 10 µM; 700 tested, under 10 active; AID 602430, 2012;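 active = repeat-averaged ratio response below 75% of DMSO, the collection mean minus 3 SD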;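 note: median porphyrin fluorescence at 575 nm with 488 nm excitation from mitochondria; lower ratio means less porphyrin signal so ABCB6 inhibition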
Myeloid diff CP1 – inducers of myeloid progenitor differentiation, confirmation, cell-based, GFP/Mac1 flow cytometry, cherry pick 01; shares compounds with Myeloid diff 2; ER-HoxA9 myeloid progenitors, GFP/Mac1 double-positive flow; calls only; actives 2% (n = 2,300); AID 651706, 2012;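 active = share of green or green-and-red cells above 9 and 9% in run 1 or 4 and 3% in run 2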
GFP autofluor – compound fluorescence in myeloid differentiation counter-screen; shares compounds with Myeloid diff 2; ER-HoxA9 myeloid progenitors, no estrogen, GFP autofluorescence flow cytometry; vehicle wells 0%, positive control 100%; fluorescence response, % (no concentration beside the values); actives 7.4% (n = 2,300); AID 651707;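 active = over 5% cells positive for green fluorescent reporter, or over 2% positive for both it and APC stain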
NOD2-RIPK2 conf – NOD2-RIPK2 binding disruptors, retest, confirmation, fluorescence, CHO cells, BLA complementation, triplicate. shares compounds with NOD2 RIPK2 PPI. CCF4 FRET. inhibition, % at 4.98 µM. actives 70% (n = 1,200). AID 624370, 2012;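 active = mean inhibition across replicates above a set limit taken from the earlier primary screen, cut at about 21% in these data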
BLA counter-2 – NOD2-RIPK2 counterscreen BLA reporter activity. inhibition, % at 4.98 µM. actives 57% (n = 1,200). CHO BLA reporter, CCF4 FRET ratio. shares compounds with NOD2 RIPK2 PPI;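 active = mean inhibition above the low-control mean inhibition plus three low-control SD, cut at about 11% in these data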
Of the large screens only hits and unclear results are named; the others gave an inactive call (follow-up assays come after a bar, where shown). Shown are actives, neighbours in structure and some others; about 1.7% of the full set was active somewhere.

COC(=O)c1ccc(NC(=O)c2nc(S(=O)(=O)Cc3cccc(C)c3)ncc2Cl)cc1	ABCB6 inh MLPCN 41, TLR9-MyD88 block 42 (no result: TLR4 MyD88 comp) | TLR9-MyD88 cf 33 | BLA counter-1 inactive | TLR9 CHO cytotox 100 | ABCB6 blocker 1 inactive
Nc1ccc2nc3c(=O)n(C4CCCCC4)c(=O)[nH]c3nc2c1	TLR9-MyD88 block 35, NOD2 RIPK2 PPI 41 (no result: TLR4 MyD88 comp) | TLR9-MyD88 cf inactive | BLA counter-1 inactive | TLR9 CHO cytotox inactive | NOD2-RIPK2 conf 59 | BLA counter-2 66
COc1cc(C)ccc1S(=O)(=O)NC(=O)C1(C)CCN1C(=O)Cc1ccc(C(C)(C)C)cc1 (centres undefined)	none (no result: TLR9-MyD88 block, TLR4 MyD88 comp) | ABCB6 blocker 1 inactive
Cc1nc(SCC(=O)NCCc2ccccc2)nc(C)c1C	none
CCOC(=O)CCCCCC(=O)Nc1ccc2c(c1)CC(=O)N([C@H](C)CO)C[C@H](C)[C@H](CN(C)S(=O)(=O)c1ccc(OC)cc1)O2	none (no result: TLR4 MyD88 comp)
CC(C)(C)c1ccc(S(=O)(=O)NC(=O)C2(C)CCN2C(=O)Cc2ccc(-c3ccccc3)cc2)cc1 (centres undefined)	none (no result: TLR9-MyD88 block, TLR4 MyD88 comp) | ABCB6 blocker 1 inactive
CCc1ccc(N(CC(=O)Nc2ccc(OC)cc2OC)S(C)(=O)=O)cc1	none
CC1Cc2nc(SCC(=O)N3CCCc4ccccc43)n(C)c(=O)c2S1 (centres undefined)	none | Myeloid diff CP1 inactive | GFP autofluor inactive
C/C(=N/Nc1ccc([N+](=O)[O-])cc1)c1c[nH]c2ccccc12	Myeloid diff 2 active, TLR9-MyD88 block 37 (no result: TLR4 MyD88 comp) | TLR9-MyD88 cf 24 | BLA counter-1 inactive | TLR9 CHO cytotox inactive
O=C(NC1CCCCC1)c1cccc2c1C(=O)c1ccc(N3CCC(Cc4ccccc4)CC3)cc1S2(=O)=O	Myeloid diff 2 active, TLR9-MyD88 block 80 (no result: TLR4 MyD88 comp) | TLR9-MyD88 cf 37 | BLA counter-1 inactive | TLR9 CHO cytotox inactive | Myeloid diff CP1 inactive | GFP autofluor inactive
CC(=O)Oc1cc(C)cc2oc(=O)cc(-c3ccccc3)c12	none (no result: TLR4 MyD88 comp) | Myeloid diff CP1 inactive | GFP autofluor inactive
C/C(=N/Nc1ccc([N+](=O)[O-])cc1)c1ccc(C)cc1C	TLR9-MyD88 block 22 | TLR9-MyD88 cf inactive | BLA counter-1 inactive | TLR9 CHO cytotox inactive
Nc1c(C(=O)Nc2nccs2)sc2nc(-c3cccs3)cc(C(F)(F)F)c12	Myeloid diff 2 active, TLR9-MyD88 block 22 | TLR9-MyD88 cf inactive | BLA counter-1 inactive | TLR9 CHO cytotox inactive
O=C(NCc1nnc(SCC(=O)N2CCOCC2)o1)c1ccccc1	none (no result: TLR4 MyD88 comp)
O=C(CSc1nc2ccccc2n1CC(=O)N1CCCC1)NCc1ccc2c(c1)OCO2	none | Myeloid diff CP1 inactive | GFP autofluor inactive
